Measured potencies and affinities stand elsewhere. Calls of active or inactive are those of the source. How the calls were made is not given here.
Target: Protein RecA (Mycobacterium tuberculosis (strain ATCC 25618 / H37Rv)) (UniProt P9WHJ3)
Assay: GFP RecA biochemical assay with DTT, Mycobacterium tuberculosis H37Rv, confirmatory dose response (AID 493233)
Settings: plate reader; series mostly up to 35 µM

Chain of Protein RecA (Mycobacterium tuberculosis (strain ATCC 25618 / H37Rv)) (P9WHJ3 whole entry, looked up): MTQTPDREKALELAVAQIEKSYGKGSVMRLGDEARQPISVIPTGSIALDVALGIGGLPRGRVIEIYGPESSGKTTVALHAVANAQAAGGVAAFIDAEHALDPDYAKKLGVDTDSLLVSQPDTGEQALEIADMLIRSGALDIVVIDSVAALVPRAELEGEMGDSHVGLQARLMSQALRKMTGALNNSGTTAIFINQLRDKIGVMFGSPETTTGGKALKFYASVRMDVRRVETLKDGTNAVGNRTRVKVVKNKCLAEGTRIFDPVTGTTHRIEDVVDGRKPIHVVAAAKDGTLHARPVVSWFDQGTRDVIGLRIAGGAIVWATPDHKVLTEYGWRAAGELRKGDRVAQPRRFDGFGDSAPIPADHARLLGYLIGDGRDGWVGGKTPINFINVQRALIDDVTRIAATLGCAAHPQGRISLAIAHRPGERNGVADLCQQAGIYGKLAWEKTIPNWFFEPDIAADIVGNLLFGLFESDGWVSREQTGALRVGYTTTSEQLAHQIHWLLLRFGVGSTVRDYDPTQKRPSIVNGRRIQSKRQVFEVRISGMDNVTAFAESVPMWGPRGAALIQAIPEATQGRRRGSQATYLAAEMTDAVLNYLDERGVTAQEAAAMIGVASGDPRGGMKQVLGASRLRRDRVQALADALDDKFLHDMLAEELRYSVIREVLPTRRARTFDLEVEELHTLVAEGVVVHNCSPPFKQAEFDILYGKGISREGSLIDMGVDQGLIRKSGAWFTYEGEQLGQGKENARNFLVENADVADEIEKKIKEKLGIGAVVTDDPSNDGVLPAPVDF

Row | Structure (SMILES) | outcome
1 | Nc1cn(-c2ccccc2)nc1-c1ccc(F)cc1 | inactive
2 | C/C(=N\NC(=O)c1ccncc1)c1cc2ccccc2oc1=O | inactive
